Data: the supplement of paper PMC9950053
Counter-ions that a name gives are not always drawn.

What follows are compounds tested on Danio rerio larvae (5 dpf) (assay: combined optomotor response (time in upper well half, down vs up moving lines, periods 7-14) minus DMSO control (percentage points); higher = stronger optomotor response than DMSO larvae). Settings: 10 µM; exposure time: 3 h pre-incubation + 3 h imaging.
Method: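 Wild-type 5 dpf zebrafish larvae (n=48 per drug, 96-well plates, 28.5 °C) were exposed to Tocris FDA-approved library compounds at 10 µM (0.1% DMSO) for 3 h before and 3 h during imaging. Images were taken every 6 s during visual and acoustic stimuli, and larvae were tracked with Z-LaP Tracker. Each measure is the treated-group mean minus the DMSO control mean (n=844), in percentage points. This mapping covers compounds with 5-character plate codes.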

Compound	combined optomotor response
N#Cc1ccc2[nH]cc(CCCCN3CCN(c4ccc5oc(C(N)=O)cc5c4)CC3)c2c1 [Vilazodone hydrochloride]	-6.69
COCCc1ccc(OCC(O)CNC(C)C)cc1 (stereo unspecified) [Metoprolol tartrate]	1.91
NS(=O)(=O)c1cc2c(cc1Cl)NC(C1CC3C=CC1C3)NS2(=O)=O (stereo unspecified) [Cyclothiazide]	0.296
CNCc1ccc(-c2[nH]c3cc(F)cc4c3c2CCNC4=O)cc1 [Rucaparib camsylate]	4.21
NC(=O)OCC(COC(N)=O)c1ccccc1 [Felbamate]	-0.92
CCCc1nn(C)c2c(=O)[nH]c(-c3cc(S(=O)(=O)N4CCN(C)CC4)ccc3OCC)nc12 [Sildenafil citrate]	-0.855
OC(c1cc(C(F)(F)F)nc2c(C(F)(F)F)cccc12)C1CCCCN1 (stereo unspecified) [Mefloquine hydrochloride]	-2.6
CN[C@H]1CC[C@@H](c2ccc(Cl)c(Cl)c2)c2ccccc21 [Sertraline hydrochloride]	-6.63
COc1cc(N)c(Cl)cc1C(=O)NC1CCN(CCCOc2ccc(F)cc2)CC1OC (stereo unspecified) [Cisapride]	4.72
CC[C@H]1OC(=O)[C@H](C)[C@@H](O[C@H]2C[C@@](C)(OC)[C@@H](O)[C@H](C)O2)[C@H](C)[C@@H](O[C@@H]2O[C@H](C)C[C@H](N(C)C)[C@H]2O)[C@](C)(O)C[C@@H](C)CN(C)[C@H](C)[C@@H](O)[C@]1(C)O [Azithromycin]	-4.55
COc1ccccc1OCC(O)CN1CCN(CC(=O)Nc2c(C)cccc2C)CC1 (stereo unspecified) [Ranolazine dihydrochloride]	10.9
O=C(O)C[C@H](O)C[C@H](O)/C=C/c1c(C2CC2)nc2ccccc2c1-c1ccc(F)cc1 [Pitavastatin calcium]	8.14
CCCC1O[C@@H]2C[C@H]3[C@@H]4CCC5=CC(=O)C=C[C@]5(C)[C@H]4[C@@H](O)C[C@]3(C)[C@]2(C(=O)CO)O1 (stereo partly specified) [Budesonide]	2.27
N#C[C@@H]1C[C@@H]2C[C@@H]2N1C(=O)[C@@H](N)C12CC3CC(CC(O)(C3)C1)C2 [Saxagliptin hydrochloride]	-2.67
CC(=O)Oc1cc2c(s1)CCN(C(C(=O)C1CC1)c1ccccc1F)C2 (stereo unspecified) [Prasugrel]	6.75
CN(C)C(=N)NC(=N)N [Metformin hydrochloride]	8.63
CN(C)CCc1c[nH]c2ccc(C[C@H]3COC(=O)N3)cc12 [Zolmitriptan]	5.82
OCc1cc(C(O)CNCCCCCCOCCCCc2ccccc2)ccc1O (stereo unspecified) [Salmeterol xinafoate]	0.619

Compound	combined optomotor response
CC(=O)Nc1ccc(O)cc1 [Acetaminophen]	0.558
COc1cc([C@@H]2c3cc4c(cc3[C@@H](O[C@@H]3O[C@@H]5CO[C@@H](C)O[C@H]5[C@H](O)[C@H]3O)[C@H]3COC(=O)[C@H]23)OCO4)cc(OC)c1O [Etoposide]	4.51
COc1ccccc1Oc1c(NS(=O)(=O)c2ccc(C(C)(C)C)cc2)nc(-c2ncccn2)nc1OCCO [Bosentan]	1.31
CCc1nc(N)nc(N)c1-c1ccc(Cl)cc1 [Pyrimethamine]	7.22
O=c1n(CCCN2CCN(c3cccc(Cl)c3)CC2)nc2ccccn12 [Trazodone hydrochloride]	2.35
C#CCN[C@@H]1CCc2ccccc21 [Rasagiline mesylate]	6.3
CC(C)COCC(CN(Cc1ccccc1)c1ccccc1)N1CCCC1 (stereo unspecified) [Bepridil hydrochloride]	8.48
OCCN1C[C@H](O)[C@@H](O)[C@H](O)[C@H]1CO [Miglitol]	5.48
CCCCCCCN(CC)CCCC(O)c1ccc(NS(C)(=O)=O)cc1 (stereo unspecified) [Ibutilide hemifumarate]	5.81
COc1cc2nccc(Oc3ccc(NC(=O)C4(C(=O)Nc5ccc(F)cc5)CC4)cc3)c2cc1OC	0.162
Clc1ccc2nsnc2c1NC1=NCCN1 [Tizanidine hydrochloride]	1.65
C[C@H]1O[C@H](O[C@H]2[C@H](O)[C@@H](O)[C@@H](O[C@H]3[C@H](O)[C@@H](O)C(O)O[C@@H]3CO)O[C@@H]2CO)[C@H](O)[C@@H](O)[C@@H]1N[C@H]1C=C(CO)[C@@H](O)[C@H](O)[C@H]1O (stereo partly specified) [Acarbose]	3.82
CNS(=O)(=O)Cc1ccc2[nH]cc(CCN(C)C)c2c1 [Sumatriptan succinate]	-0.931
CC(C)(C(=O)O)c1ccc(C(O)CCCN2CCC(C(O)(c3ccccc3)c3ccccc3)CC2)cc1 (stereo unspecified) [Fexofenadine hydrochloride]	3.85
CNC(=O)c1cc(Oc2ccc(NC(=O)Nc3ccc(Cl)c(C(F)(F)F)c3)cc2)ccn1 [Sorafenib]	-1.64
CC(C)OC(=O)C(C)(C)Oc1ccc(C(=O)c2ccc(Cl)cc2)cc1 [Fenofibrate]	2.45
O=C1CCc2ccc(OCCCCN3CCN(c4cccc(Cl)c4Cl)CC3)cc2N1 [Aripiprazole]	1.74
Cc1cc2c(s1)Nc1ccccc1N=C2N1CCN(C)CC1 [Olanzapine]	8.87
